Screening results: PubChem, National Center for Advancing Translational Sciences (NCATS)
LmPK inhibitor: LmPK (Leishmania mexicana) enzyme inhibition | Potency, µM (highest dose often 57.5 µM), inactives show at the top dose activity change, negative = inhibition, most hits filed as inhibitors | purified LmPK, Kinase-Glo ATP luminescence, 1 h | 290,000 tested, 0.37% active; note: potency is the fitted concentration of half-maximal effect; % is set by controls: 0 for no effect and ±100 for the full control effect
Target sequence (Q27686 whole entry, looked up): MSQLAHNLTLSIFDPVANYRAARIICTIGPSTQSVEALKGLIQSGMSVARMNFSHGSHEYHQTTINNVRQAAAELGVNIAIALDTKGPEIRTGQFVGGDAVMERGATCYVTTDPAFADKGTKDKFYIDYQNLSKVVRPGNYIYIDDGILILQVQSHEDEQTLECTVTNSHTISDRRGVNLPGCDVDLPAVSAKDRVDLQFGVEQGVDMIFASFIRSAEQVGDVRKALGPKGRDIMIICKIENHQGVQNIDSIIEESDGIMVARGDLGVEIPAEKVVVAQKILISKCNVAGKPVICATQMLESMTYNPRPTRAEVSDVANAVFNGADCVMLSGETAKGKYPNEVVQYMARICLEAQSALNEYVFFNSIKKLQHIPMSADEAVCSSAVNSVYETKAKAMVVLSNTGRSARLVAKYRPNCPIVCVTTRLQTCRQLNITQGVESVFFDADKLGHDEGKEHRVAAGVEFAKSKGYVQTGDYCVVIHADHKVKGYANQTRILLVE
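Pyruvate kinase activity monitored as ATP production (luciferase luminescence). Conditions: 0.1 nM enzyme, 0.5 mM PEP, 0.1 mM ADP, 1 h, RT; normalized against uninhibited and no-enzyme wells.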
FBPA Giardia inh: Giardia lamblia aldolase inhibition; A8B2U2; purified Giardia FBPA; Potency, µM (top dose mostly 59.6 µM), for the others: at the highest dose activity, negative = inhibition, hits mostly inhibitors; 290,000 tested, 0.71% active; AID 2451; note: potency is the fitted concentration of half-maximal effect; % is set by controls: 0 for no effect and ±100 for the full control effect; nearly all actives have a fitted effect of over 55% in size
Target sequence (A8B2U2 whole entry, looked up): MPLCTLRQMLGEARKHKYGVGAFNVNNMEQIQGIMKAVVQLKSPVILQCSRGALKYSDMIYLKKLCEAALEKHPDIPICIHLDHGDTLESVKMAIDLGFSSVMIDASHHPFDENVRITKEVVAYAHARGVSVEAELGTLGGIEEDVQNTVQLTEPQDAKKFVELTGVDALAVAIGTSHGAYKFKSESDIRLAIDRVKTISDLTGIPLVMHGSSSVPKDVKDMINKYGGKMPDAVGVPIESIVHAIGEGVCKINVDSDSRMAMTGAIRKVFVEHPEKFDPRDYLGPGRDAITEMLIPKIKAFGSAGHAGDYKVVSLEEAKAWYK
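Giardia FBPA (40 nM reagent) was preincubated 10 min at RT with compound (up to 57.5 uM final), then substrate plus GAPDH/TPI/NAD/arsenate coupling system with diaphorase/resazurin was added; resorufin fluorescence (525/598 nm) was read after 20 min.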
RE007 growth inh: less growth of the S. pombe RE007 Vpr strain; S. pombe RE007 Vpr strain, BacTiter-Glo ATP luminescence, 24 h; Potency, µM (doses to about 92.2 µM), for the others: top-dose activity change, negative = less growth, most hits filed as inhibitors; 360,000 tested, 0.21% active; active = well fitted falling curve with a large enough effect; inconclusive = small, poorly fitted or top-dose-only effect; inactive = no such curve, though single readings can be large or run the other way; note: potency is the fitted concentration of half-maximal effect; % is set by controls: 0 for no effect and ±100 for the full control effect; nearly all actives have a fitted effect of over 50% in size
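Fission yeast strain RE007, carrying one chromosomally integrated HIV-1 vpr copy, was seeded at OD 0.01 in PMG+AL medium with 23 nL pinned compound. After 24 h at 30 °C and 99% humidity, viability was read by BacTiter-Glo luminescence.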
TbPYK inhibitor: inhibitors of Trypanosoma brucei pyruvate kinase; TbPYK enzyme, Kinase-Glo Plus ATP luminescence, 45 min; 410,000 tested, 0.12% active; AID 624173; Potency, µM (series often up to 76.8 µM), for the others: at the highest dose activity, negative = inhibition, most hits filed as inhibitors; Q57TT1; note: potency is the fitted concentration of half-maximal effect; % is set by controls: 0 for no effect and ±100 for the full control effect; nearly all actives have a fitted effect of over 50% in size
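Luminescence from Kinase-Glo Plus, added after a 45-minute room-temperature reaction, served as the end-point read-out. The enzyme and substrate were preincubated with compound before ADP (130 uM final) initiated turnover. Concentration-effect curves came from normalized qHTS data.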
Cycloheximide cs: counter-screen hit for Shiga toxin inhibitors, cycloheximide; max response, %; 300,000 tested, 12% active; cell reporter, cycloheximide protein synthesis inhibition counterscreen; in the data active = max response mostly above about 13%, no sharp cut-off; inactive = mostly below about 14%; note: read at 38.3 µM for the half of the compounds with a filed dose; 0% is about no effect
Shiga toxin inh: Shiga toxin inhibition; Vero cells, Shiga toxin protein synthesis inhibition reporter; inhibition, % at 38.7 µM; 290,000 tested, 9.2% active; AID 2315; in the data active = inhibition mostly above about 28%, no sharp cut-off; inactive = mostly below about 43%; note: 0% is about no effect
* marks the source's active call; other numbers are inactive results; ? = inconclusive; · = no result shown; + = active, no number; ! = not confirmed by another sample; [ ] = another dose, or the depositor's remark. This excerpt belongs to a sample that is enriched for hits. Unless noted, calls come from the whole dose curve; as a rule, active = well fitted curve in the direction sought with a large enough effect; inconclusive = small, poorly fitted or top-dose-only effect, or another doubt; inactive = no such curve, though single readings can be large; an effect the other way counts as inactive or inconclusive.

SMILES | LmPK inhibitor | FBPA Giardia inh | RE007 growth inh | TbPYK inhibitor | Cycloheximide cs | Shiga toxin inh
O=C(NCc1cccnc1)c1[nH]c(C(F)(F)F)nc1-c1ccccc1 | · | · | -0.5% | -2.5% | · | ·
O=C(Nc1ccccc1Cl)OCc1cncs1 | -2.6% | 2.2% | -10.6% | 0.7% | 17.4* | 22.5
NS(=O)(=O)c1ccc(Nc2nc(-c3ccc(O)cc3O)cs2)cc1 | -4.0% | -20.6% | -0.7% | -1.3% | -1.9 | -16.2
COc1ccc(C(=O)NC(=S)NNC(=O)c2ccc(O)cc2)cc1[N+](=O)[O-] | 4.0% | 17.8% | -10.2% | 3.3% | 39.5* | 85.9*
O=C(N/N=C/c1cc(Br)c(O)c(Br)c1)c1cccnc1 | 4.4% | -22.7% | 12.5% | 4.9% | 9.4 | 19.3
Cc1cccc(NP(C)(=O)c2nc3c(s2)CCCC3)c1 (centres undefined) | 3.1% | -1.4% | 5.9% | 3.1% | 25.1* | 37.3*
COc1cc(N)c(Cl)cc1C(=O)OCC(=O)c1cccs1 | -0.1% | 6.8% | -10.8% | -2.9% | 19.4 | 54.0*
CCC(C)c1ccc(Nc2ncccc2C#N)cc1 (centres undefined) | -9.6% | 0.3% | -7.1% | 0.4% | 38.3* | 69.3*
COc1ccc(-c2noc(-c3cccnc3)n2)cc1OC | -21.4% | 2.3% | -5.2% | -2.4% | 16.9* | 51.8*
Cc1csc(NC(=O)c2ccc(S(C)(=O)=O)cc2)n1 | 3.4% | -5.0% | -7.8% | 4.4% | 40.4* | 72.1*
Cc1ccsc1/C=N/Nc1nc2ccccc2[nH]1 | 14.1µM* | 1.9% | -7.9% | -22.1% | 43.5* | +
COc1ccc(-c2cnc(N)n2CC2CCCO2)cc1 (centres undefined) | -9.8% | ? | -4.9% | -5.4% | 21.7* | 64.7
Cc1nn(-c2ccccc2)c(N)c1C(O)(CSc1nccn1C)C(F)(F)F (centres undefined) | 4.0% | -3.0% | 2.2% | -1.5% | -2.4 | -8.2
O=C(Oc1oc(-c2ccco2)nc1C=Nc1ccc(Cl)cc1)c1ccco1 | 5.6% | -13.8% | ? | -8.2% | 23.1* | 50.5*
CN(C)CCCN(C(=O)c1ccc(S(=O)(=O)N(C)C)cc1)c1nc2cc3c(cc2s1)OCO3 | 3.3% | 0.4% | -13.3% | -4.3% | 8.2 | 13.9
O=C(CN1CCN(c2ncc(C(F)(F)F)cc2Cl)CC1)N1CCN(c2ncc(C(F)(F)F)cc2Cl)CC1 | 8.9% | -9.4% | -5.0% | 3.4% | 0.9 | -12.0
CCOC(=O)c1ccc(-c2cc(C)no2)[nH]1 | 3.7% | -5.3% | 23.5% | -0.4% | 9.9 | 41.9*
CN1CCN(C(c2ccc(Br)cc2)c2cc(Cl)c3cccnc3c2O)CC1 (centres undefined) | -11.5% | 9.7% | -6.3% | 44.2% | -8.2 | 2.7
O=P(O)(C(O)c1ccccc1)C(O)c1ccccc1 (centres undefined) | · | · | 16.3% | -0.4% | · | ·
COc1ccc(CCC(=O)N2CCN(C3CCCCC3)CC2)cc1 | -13.1% | 3.0% | -5.3% | -0.3% | 5.8 | -5.7
CC(C)NC[C@@H](O)c1ccc(O)c(O)c1 | -0.5% | 7.06µM* | 1.2%[18.4 µM] | -7.3% | -0.3 | -6.5
COc1ccc(NC(=O)N2CCCCCC2)cc1 | -2.0% | 1.6% | 22.2% | 2.6% | 21.3* | 50.2*
Clc1ccccc1/C=C/c1nc(-c2cccnc2)no1 | -5.7% | 3.4% | -8.6% | -6.3% | 40.6* | 97.9*
Cc1ccc2nc(NC(=O)C3CCCN(S(=O)(=O)c4cccc5nsnc45)C3)sc2c1 (centres undefined) | -2.0% | -2.7% | -5.5% | -1.2% | 24.7* | 26.5
CSc1ccc(CNC(=O)c2ccccc2NC(=O)c2nsc3ccccc23)cc1 | · | · | · | -4.6% | · | ·
SMILES | LmPK inhibitor | FBPA Giardia inh | RE007 growth inh | TbPYK inhibitor | Cycloheximide cs | Shiga toxin inh
O=C(N/N=C/c1c[nH]c2ccccc12)c1cccc(O)c1 | 0.7% | 0.4% | -3.3% | 2.4% | 26.2* | 70.2*
COc1ccc(C(=O)NCC(c2ccc3c(c2)OCO3)N2CCN(C)CC2)cc1OC (centres undefined) | · | · | · | 0.7% | · | ·
CC(C(=O)NCc1ccco1)c1ccc([N+](=O)[O-])cc1 (centres undefined) | -0.1% | 4.0% | 8.7% | -18.8% | -1.1 | -4.2
O=C(NCc1ccccc1)c1cncc(Br)c1 | -2.8% | 2.7% | -23.8% | -6.7% | 12.6 | 3.1
Cc1cccc2nc(CSc3ccc(Cl)cc3)cn12 | -17.5% | 0.1% | ? | 2.2% | 48.8* | 91.1*
O=C(Nc1nccs1)c1ccc2nccnc2c1 | -1.1% | -13.9% | -1.0% | 14.8% | 23.5* | 44.7*
O=C(COc1ccccc1)NNc1nc2c(F)cc(F)cc2s1 | 0.3% | 3.4% | 8.3% | 0.2% | 9.6 | 3.7
O=C(/C=C\c1ccccc1[N+](=O)[O-])Nc1ccccc1 | -15.1% | -5.1% | 8.5% | 5.3% | 39.4* | 51.8*
CN(C)c1ccc(N2C(=O)CSC2=S)cc1 | -4.8% | 0.6% | · | 1.0% | 19.3* | 61.9*
Cc1ccc(CSc2nnc(-c3ccc4c(c3)OCO4)o2)cc1 | 4.5% | 7.3% | -2.2% | -2.1% | 11.9 | 8.4
COC(=O)c1c(SCC(=O)Nc2cccc(C(F)(F)F)c2)[nH]c2ccccc2c1=O | · | · | · | -0.8% | · | ·
COc1ccc(-c2cc(C(=O)Oc3ccc(C)cc3)c3ccccc3n2)cc1 | · | · | · | 1.3% | · | ·
CCOC(=O)c1cnn2c(C(F)(F)F)cc(-c3ccc(Br)cc3)nc12 | · | · | · | -6.6% | · | ·
Oc1c(Cl)cc(Cl)cc1CNc1ccccn1 | -1.0% | -5.4% | 1.0% | -4.0% | -2.0 | -16.3
Fc1cc(Cl)c(OCc2noc(-c3ccsc3)n2)c(Cl)c1 | -1.4% | -0.4% | 0.2% | -8.5% | 21.2* | 35.0*
FC(F)(F)c1nc2cc3nc4ccccc4[nH]c3cc2n1 | ? | ? | -9.7% | -18.7% | 38.6* | 68.7*
O=C(COC(=O)c1c2c(nc3ccccc13)CCN(Cc1ccccc1)C2)Nc1c(F)cccc1F | 2.6% | 5.6% | 4.3% | -5.9% | 0.2 | 17.2
CC(N=c1ccccn1C(=O)Nc1ccc(Cl)cc1)c1ccco1 (centres undefined) | 6.8% | -3.9% | 3.3% | -3.3% | 48.7* | 65.1*
COc1ccc(-c2ccc(NS(=O)(=O)c3ccc(F)c(C(F)(F)F)c3)cc2)nn1 | · | · | · | -2.9% | · | ·
C=C(C)CNC(=S)N/N=C\c1ccc2c(c1)OCO2 | -4.3% | 0.0% | -17.9% | 4.2% | -2.8 | -5.8
COc1ccc(/C=C/C(=O)NC(=S)N2CCN(c3ccccn3)CC2)cc1 | -0.2% | -0.8% | -11.8% | -11.5% | 19.1* | 56.5*
CCOC(=O)c1sc(NNC(=O)c2ccc(F)cc2)nc1C | 0.0% | 4.7% | -15.3% | -26.4% | 21.9* | 55.9*
CC(C)(C)c1ccc(C(=O)NC(=S)NCC2CCCO2)cc1 (centres undefined) | 0.4% | 0.8% | 1.2% | -3.8% | 16.8* | 148.3*
Cc1ccc(-c2nnc(CSc3nnc(C)s3)o2)cc1 | 0.3% | 1.4% | 12.1% | 1.3% | 33.3* | 79.5
O=C(CN1C(=O)CCSc2ccccc21)Nc1ccc2c(c1)OCO2 | -2.8% | 10.9% | -8.2% | -7.7% | -2.0 | -30.0
